High-throughput results (PubChem BioAssay)
TTR transcr act: increases transthyretin transcription; SH-SY5Y TTR promoter Gaussia luciferase, luminescence; 100% = recombinant luciferase protein wells; activation, % at 16.7 µM; hit rate 1.3% among 92,000; AID 1117267;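 active = activation above the mean of all tested compounds plus 3 SD, cut at about 9.5% in these data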;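 note: cells exposed to compounds for one day before reading; 0% = median of all test compound wells on the plate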
TTR inh HuH7: decreases TTR transcription in HuH7 cells in activator counter-screen; shares compounds with TTR transcr act; HuH7 TTR promoter-Gaussia luciferase reporter, luminescence; inhibition, % at 16.7 µM; hit rate 4% among 1,100; AID 1117279;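 active = average inhibition above the solvent-only control wells' mean plus 3 SD, cut at about 15% in these data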;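 note: 0% = cells with DMSO only and 100% = cells with inhibitor control FD; inhibitors lower well luminescence so higher value means more inhibition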
TTR act confirm: human TTR transcription activation, confirmation; SHSY5Y TTR promoter Gaussia luciferase, luminescence; 100% = purified Lucia enzyme wells, no cells; activation, % at 16.7 µM; shares compounds with TTR transcr act; AID 1117280; 1,100 tested, under 10 active;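 active = mean activation above a set limit taken from the earlier primary screen, cut at about 11% in these data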;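 note: 0% = DMSO-treated cells and 100% = recombinant Lucia luciferase without cells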
* hit, by the source's call. Many of the other results were omitted from the sample, so hits are more common in it than they were.

SMILES	TTR transcr act	others
CCC(=O)N(c1ccccc1)C1CCN(C(=O)C(Cc2ccccc2)NC(C)=O)CC1 (stereo not drawn)	-1
Nc1ncnc2c1ncn2[C@H]1C[C@H](O)[C@@H](CO)O1	9
CCOC(=O)C1=C(C)NC(C)=C(C(=O)OCC)C1c1ccco1	0
Cc1cc(=O)oc2cc(OCCSc3nnc(-c4ccccc4)o3)ccc12	1
CCCC1CCC2(CCCN2CCOC(=S)Nc2ccccc2)CC1 (stereo not drawn)	-3
COC(=O)[C@]12C[C@H](CC(=O)N3CCC(c4ccccc4)CC3)C(=O)N(Cc3ccccc3)C1=C[C@H](COCc1ccccc1)O[C@@H]2C	-2
Cn1c2ccc(F)cc2c2ncn(Cc3ccccn3)c(=O)c21	15*	TTR inh HuH7=-14;TTR act confirm=-1
CNC(=O)CN(Cc1ccccc1)S(=O)(=O)c1ccccc1	2
COC(=O)[C@]12C[C@H](CC(=O)N3CCN(C(=O)c4ccco4)CC3)C(=O)N(Cc3ccco3)C1=C[C@H](COCc1ccccc1)O[C@@H]2C	3
COc1cc(O)c(C(CC(=O)N2CCC(C)CC2)c2ccc3c(c2)OCO3)c(OC)c1 (stereo not drawn)	-2
CCCCc1ccc2nc(NC(=O)c3cccs3)sc2c1	1
COc1ccc(NC(=O)CSCc2ccc(C#N)cc2)c(OC)c1	2
O=S(=O)(Nc1ccccn1)c1ccc(Br)cc1	2
Cc1nn(C)c(C)c1/C=N/NC(=O)c1csc2ccccc12	-2
Cc1ccc(CN2CCCCC(NC(=O)c3cccc(F)c3)C2=O)cc1 (stereo not drawn)	1
CCC(C)NCCCCOc1ccc(Br)cc1 (stereo not drawn)	10*	TTR inh HuH7=-6;TTR act confirm=0
O=C(COC(=O)c1cc[n+]([O-])cc1)Nc1ccccc1Sc1ccccc1	0
Cc1nc(NCCCn2ccnc2)c2oc3ccccc3c2n1	49*	TTR inh HuH7=-1;TTR act confirm=1
Cc1nn(C)c(C)c1CCC(=O)N1CCCC(C(=O)c2cccc(OC(C)C)c2)C1 (stereo not drawn)	10*	TTR inh HuH7=1;TTR act confirm=0
O=C(O)CCc1nc(-c2cccs2)no1	-1
CCOC(=O)C1C[C@@H](O)C=CC1=O (stereo partly drawn)	0
Cc1cnc(NC(=O)CCCc2nc3ccccc3s2)s1	13*	TTR inh HuH7=16*;TTR act confirm=1
Cc1ccc(C(=O)O/N=C(\c2ccccc2)c2cccnc2)cc1	1
O=c1c2ccccc2sc2nc(C3CCCCC3)n(Cc3ccco3)c(=O)c12	17*	TTR inh HuH7=2;TTR act confirm=-1
COC(=O)c1cn(-c2ccccc2)nc1-c1ccncc1	-3
SMILES	TTR transcr act	others
COC(=O)c1cn(-c2ccccc2)nc1-c1ccc(OC)cc1	-3
COc1ccc(CN2CCNC(=O)C2CC(=O)NC2CCCCCC2)c(F)c1 (stereo not drawn)	-1
COC(=O)[C@H]1C[C@@]2(CC=C(C)C)c3ccccc3N(C(=O)OC(C)(C)C)[C@H]2N1C(=O)OC(C)(C)C	-1
O=C(N/N=C/C=C/c1ccccc1)c1cc(C2CC2)[nH]n1	1
C[C@H]1[C@H](NC(=O)c2ccc(C(F)(F)F)cc2)CC[C@@]23CCCN2C(=O)CCC[C@@H]13	1
COC(=O)[C@]12C[C@H](CC(=O)NCCCN3CCCC3=O)C(=O)N(Cc3ccco3)C1=C[C@H](C1CCCC1)O[C@@H]2C	0
N/C(=N\OC(=O)c1ccc2c(c1)OCO2)c1cccnc1	1
CCOC(=O)[C@@]12CCCC=C1N(CCc1ccc(Cl)cc1)C(=O)[C@H]2CC(=O)NCc1ccccc1	0
O=C(Nc1ccccc1)OCCN1CCCC12CCC(c1ccccc1)CC2 (stereo not drawn)	0
COc1ccc(/C=C(\C#N)C(=O)OCCNC(=O)c2ccncc2)cc1	6
O=C(OCC#CCSc1nnc(-c2ccccc2)o1)c1ccc(F)cc1	-1
NC(=O)CC(NC(=O)Cc1ccc(Br)cc1)c1ccc(NC2CCCC2)c([N+](=O)[O-])c1 (stereo not drawn)	2
COc1ccccc1NS(=O)(=O)c1cc(NC(=O)c2cc(F)c(F)c(F)c2F)ccc1N1CCOCC1	27*	TTR inh HuH7=9;TTR act confirm=-1
COc1ccc(OC)c(CNS(=O)(=O)c2ccccc2Br)c1	2
Cc1ccccc1OCCCSc1nc2ccccc2[nH]1	31*	TTR inh HuH7=-19;TTR act confirm=0
C=CCN(C)C(C#Cc1ccccc1)c1ccccc1C(F)(F)F (stereo not drawn)	0
COc1ccc2c3c([nH]c2c1)[C@]1(CCNC=O)Nc2ccccc2C1=NCC3	0
CCC1(CC)C(=O)N=C2c3ccccc3C(=O)N21	48*	TTR inh HuH7=-16;TTR act confirm=0
CCCC[C@@H]1C(=O)N2N=Cc3cc4ccccc4cc3[C@H]2N2N=Cc3cc4ccccc4cc3[C@@H]12	-5
COC(=O)c1cc(OC)c(OC)cc1NC(=S)Nc1cc(Cl)ccc1OC	9
